Measurements published in PubChem BioAssay (NCI).
About 83,000 compounds went through this panel and 20% of them were active in at least one assay; those are over-represented in the sample as a whole.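 Each cell line was grown in a 96-well plate and treated with one concentration of compound for 48 hours. Values below 10 were considered active.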 Values without a mark were called inactive. Calls of active or inactive are those of the source.

The molecules below were run on ACHN renal (assay: NCI-60 one-dose screen, 48 h (100 = growth as untreated, 0 = no growth, -100 = all killed)). Conditions: 10 µM unless noted.
Experimental: Growth inhibition of the ACHN human tumor cell line is measured as a screen for anti-cancer activity. Cells are grown in 96 well plates and exposed to the test compound for 48 hours. Compounds are tested at a single concentration, which is 10^-5 M for most compounds. The reported endpoint is percent growth (GI% or GIPRCNT), where numbers from 0 - 100% represent growth inhibition, and numbers from -100% - 0 represent cell death. For example, a value of 40 represents 60% growth inhibition. A value of 0 means no net growth occurred over the course of the experiment. A value of -40 indicates 40% of cells at the beginning of the experiment died by the end of the experiment. A value of -100 means all cells are dead at the end of the experiment.
NCI-60 Human Tumor Cell Lines Screen was performed using the standard one-dose NCI protocol, which is described in more detail at https://dtp.cancer.gov/discovery_development/nci-60/default.htm.
Compounds with GIPRCNT values below 10 were considered active. Activity score was based on GIPRCNT using the following formula: […]
Score is 0 for GIPRCNT values of 100 or above, 50 for GIPRCNT values of 0, and 100 for GIPRCNT values of -100.

| Structure (SMILES) | growth |
| --- | --- |
| CCOc1ccc(/C=C/C(=O)c2cccc(OCCCOc3cccc(C(=O)/C=C/c4ccc(OCC)cc4)c3)c2)cc1 | 79.4% |
| O=C1OCC2=C1C(c1ccccc1)c1cc3c(cc1N2CCO)OCCO3 (stereo not given) | 36.7% |
| O=c1cc(-c2ccccc2)nc(SCc2nc3cc(Cl)c(Cl)cc3[nH]2)[nH]1 | 97.3% |
| Cc1ccc(-c2nc(SCC(=O)N3CCN(c4cc5c(cc4F)c(=O)c(C(=O)O)cn5C4CC4)CC3)nc(Cl)c2C#N)cc1 | 106% |
| c1cc(OCCCCCOc2cccc(-c3nc4ccccc4[nH]3)c2)cc(-c2nc3ccccc3[nH]2)c1 | 6.47% (active) |
| O=C(O)CCCCCCCCCCN1C(=O)/C(=C2/C(=O)N(CC(=O)O)c3ccc(Br)cc32)SC1=S | 84.2% |
| COc1ccc(/C=C2\CN(C(=O)C(Cl)Cl)C/C(=C\c3ccc(OC)c(OC)c3)C2=O)cc1OC | -82.7% (active) |
| CCn1cc(C(=O)N/N=C/c2cccc(F)c2)c(=O)c2cc(F)c(N3CCNC(C)C3)c(F)c21 (stereo not given) | 74.4% |
| C=C1C(=O)O[C@H]2[C@H]1CC/C(COC(=O)NCc1ccc(Cn3c(=O)sn(-c4ccc(I)cc4)c3=O)cc1)=C\CC[C@@]1(C)O[C@@H]21 | 69.7% |
| O=C1/C(=C/c2ccccn2)SC(=S)N1N1CCOCC1 | 99.5% |
| Cc1nc([P+](c2ccccc2)(c2ccccc2)c2ccccc2)c(N2CCCCC2)o1 | 87.6% |
| O=C(Nc1cc(Cl)ccc1O)c1ccccc1Nc1ccnc(C(F)(F)F)c1 | 7.95% (active) |
| CN1C(=O)/C(=C/c2ccc(C(=O)Nc3ncc(Cc4cc(Cl)ccc4Cl)s3)cc2)SC1=S | 58.8% |
| Cc1ccc(Cc2cnc(NC(=O)/C=C/c3ccc(C)o3)s2)cc1 | 40.4% |
| CCN(CC)CCOc1ccc2c(-c3ccccc3)c(-c3ccc(OC)cc3)c(=O)oc2c1 | 75.3% |
| O=c1c2ccccc2n(C[C@H]2CO2)c2ccccc12 | -26.6% (active) |
| COc1cc2c(cc1-c1c(C)noc1C)ncc1nc(CN3CCOCC3)n([C@H](C)COC(F)F)c12 | 36.1% |
| O=[N+]([O-])c1c(O)c(Cl)cc(Cl)c1Cl | 103% |
| Oc1c(I)cc(I)cc1CN(Cc1ccccn1)Cc1ccccn1 | 10.4% |
| Cc1ccc(NC(=O)c2cc3ccccc3cc2O)c(C)c1 | 91.7% |

| Structure (SMILES) | growth |
| --- | --- |
| CC(=O)N1N=C(c2ccc(Nc3nc(Nc4ccc(F)cc4)nc(Nc4ccc(F)cc4)n3)cc2)CC1c1ccc(N(C)C)cc1 (stereo not given) | 58.7% |
| CN(C)CCCn1c2c(c3ccncc3c1=O)C(=O)c1ccccc1-2 | -38.4% (active) |
| CS(=O)(=O)Nc1cc(-c2ccc3ncnc(Nc4ccc5c(cnn5Cc5ccccc5F)c4)c3c2)cnc1Cl | 59% |
| CC(=O)c1sc(-c2ccc(F)cc2)cc1O | 106% |
| Cc1cc(NCCCNc2ccnc3cc(Cl)ccc23)nc(Nc2ccc(C(=O)N3CCCCC3)cc2)n1 | 43.2% |
| C#Cc1cccc(NC(=O)C2CCCCN2C(=O)CCl)c1 (stereo not given) | -97.3% [8.25 µM] (active) |
| Nc1nc(C(=O)N/N=C/c2ccc(F)cc2)nn1-c1ccc(S(N)(=O)=O)cc1 | 99.2% |
| COc1cc(O)c2c(=O)c3c(CC=C(C)C)cc(OC)c(O)c3oc2c1 | 50.3% |
| CN(C)Cc1ccc(NC(=O)c2cncc(C#Cc3cnc(N)c4ncccc34)c2)cc1C(F)(F)F | -81.8% (active) |
| Cc1ccc2c(c1)=C/C(=C\c1cc(-c3ccccc3)[nH]c1O)C(=O)N=2 | 65.6% |
| COc1cc(-c2nccc3[nH]c(-c4cccc5[nH]ccc45)nc23)cc(OC)c1OC | 17% |
| COc1ccc(CN2C(=O)OC(C)(COC(C)=O)C2=O)cc1 (stereo not given) | 102% |
| CC1(/C=C/c2ccc(-c3ccccc3)cc2)CCn2cnc3ncnc(c32)N1O (stereo not given) | 6.19% (active) |
| O=C(/C=C/c1ccccc1)c1ccc(-n2cc(CN3CCN(c4cc5c(cc4F)c(=O)c(C(=O)O)cn5C4CC4)CC3)nn2)cc1 | 93.5% |
| COc1ccc(C/C(C)=C(\c2ccc(Cl)cc2)c2ccc(OCCCN(C)C)cc2)cc1 | 90% |
| Cn1cc(-c2csc(-c3cn(C)c4ccccc34)n2)c2cnccc21 | -61.4% (active) |
| C=CC(=O)Nc1cccc(Oc2nccc(Nc3nnc(-c4ccc(Br)cc4)s3)n2)c1 | 100% |
| Cc1c2ccccc2nc2cc3c(cc12)[C@H]1CC[C@]2(C)C(=O)CC[C@H]2[C@@H]1CC3 | 95% |
| CCOC(=O)c1c(C)nc2ccccc2c1/C=C/c1ccc(F)cc1 | 75.5% |
| CC1(C)CC[C@]23CC[C@]4(C)[C@H](CC[C@@H]5[C@@]6(C)C/C(=C/O)C(=O)C(C)(C)[C@@H]6CC[C@]54C)[C@H]2[C@H]1OC3 | 110% |
